Results reported in PubChem BioAssay (NCATS).
Results filed as inconclusive are left out. Activity calls are given as the source filed them. Calls come from the whole dose curve; as a rule, active = well fitted curve in the direction sought with a large enough effect; inconclusive = small, poorly fitted or top-dose-only effect, or another doubt; inactive = no such curve, though single readings can be large; an effect the other way counts as inactive or inconclusive.

Assays:
[1] = qHTS of pediatric cancer cell lines to identify multiple opportunities for drug repurposing: Primary screen for LAN-5 cells (AID 1347100);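 note: plate controls were DMSO neutral control for no effect and bortezomib positive control for full effect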
Outline: (§1)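 Viability after 48 h compound treatment at 37C, 500-1,000 cells/well, read as ATP luminescence with CellTiter-Glo. Primary screens used 11-point (MIPE, 0.78 nM-46 µM) or 8-point (NPC, 0.59 nM-46 µM) final concentrations; follow-up screens used 11-point dilutions.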

[2] = qHTS of pediatric cancer cell lines to identify multiple opportunities for drug repurposing: Primary screen for BT-12 cells (AID 1347101);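 note: plate controls were DMSO for no effect and bortezomib positive control for full effect; nearly all actives have a fitted effect of over 25% in size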
Outline: (§2)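 Cells (500-1,000/well) rested 5 h, then received compounds for 48 h; metabolically active cells were measured by CellTiter-Glo luminescence. Final concentrations spanned up to 46 µM (MIPE, 11-point) or 0.59 nM-46 µM (NPC, 8-point) in primary screens, 11-point in follow-ups.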

[3] = qHTS of pediatric cancer cell lines to identify multiple opportunities for drug repurposing: Primary screen for Rh18 cells (AID 1347102); note: % is set by controls: 0 for no effect and ±100 for the full control effect; nearly all actives have a fitted effect of over 65% in size
Outline: as §1

[4] = qHTS of pediatric cancer cell lines to identify multiple opportunities for drug repurposing: Primary screen for OHS-50 cells (AID 1347103);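 note: plate controls were DMSO neutral control for no effect and bortezomib positive control for full effect; nearly all actives have a fitted effect of over 40% in size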
Outline: as §2

[5] = qHTS of pediatric cancer cell lines to identify multiple opportunities for drug repurposing: Primary screen for RD cells (AID 1347104);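 note: plate controls were DMSO for no effect and bortezomib for full effect; nearly all actives have a fitted effect of over 55% in size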
Outline: (§3)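 500-1,000 cells/well; 5 h pre-incubation 37 °C/5% CO2; compound pinned; 48 h; CellTiter-Glo, 15 min RT; luminescence. MIPE 11-pt from 0.78 nM, NPC 8-pt from 0.59 nM final. Bortezomib 2.3 µM final as positive control.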

[6] = qHTS of pediatric cancer cell lines to identify multiple opportunities for drug repurposing: Primary screen for control Hh wild type fibroblast cells (AID 1347106);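 note: series mostly up to about 46 µM; % is set by controls: 0 for no effect and ±100 for the full control effect; a drop in luminescence marks cytotoxicity and a rise apparent proliferation; nearly all actives have a fitted effect of over 55% in size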
Outline: as §1

[7] = qHTS of pediatric cancer cell lines to identify multiple opportunities for drug repurposing: Primary screen for Rh30 cells (AID 1347107); note: series mostly up to about 46 µM; % is set by controls: 0 for no effect and ±100 for the full control effect; nearly all actives have a fitted effect of over 75% in size
Outline: as §1

[8] = qHTS of pediatric cancer cell lines to identify multiple opportunities for drug repurposing: Primary screen for Rh41 cells (AID 1347108);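 note: series mostly up to about 46 µM; luminescence drop marks cytotoxic hits; nearly all actives have a fitted effect of over 70% in size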
Outline: as §3

[9] = qHTS of pediatric cancer cell lines to identify multiple opportunities for drug repurposing: Primary screen for MG 63 (6-TG R) cells (AID 1347105); note: % is set by controls: 0 for no effect and ±100 for the full control effect; nearly all actives have a fitted effect of over 50% in size
Outline: as §3

[10] = qHTS of pediatric cancer cell lines to identify multiple opportunities for drug repurposing: Confirmatory screen for NB1643 cells (AID 1347109);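 note: plate controls were DMSO for no effect and bortezomib for full effect; nearly all actives have a fitted effect of over 45% in size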
Outline: as §1

Nc1ccncc1
inactive: Potency [1] | Potency [2] | Potency [3] | Potency [4] | Potency [5] | Potency [6] | Potency [7] | Potency [8]

O=C1NCN(c2ccccc2)C12CCN(CC1COc3ccccc3O1)CC2 (configuration not stated)
inactive: Potency [1] | Potency [2] | Potency [3] | Potency [4] | Potency [5] | Potency [9] | Potency [6] | Potency [7] | Potency [8]

C=CCN1CC[C@]23c4c5ccc(O)c4O[C@H]2C(=O)CC[C@@]3(O)[C@H]1C5
inactive: Potency [1] | Potency [2] | Potency [3] | Potency [4] | Potency [5] | Potency [6] | Potency [7] | Potency [8]

CC(=O)Nc1cc([As](=O)(O)O)ccc1O
inactive: Potency [1] | Potency [2] | Potency [3] | Potency [4] | Potency [5] | Potency [9] | Potency [6] | Potency [7] | Potency [8]

Cc1ncc(CNC(=O)N(CCCl)N=O)c(N)n1
inactive: Potency [1] | Potency [2] | Potency [3] | Potency [4] | Potency [5] | Potency [9] | Potency [6] | Potency [7] | Potency [8]

O=C(NC(O)C(Cl)(Cl)Cl)NC(O)C(Cl)(Cl)Cl (configuration not stated)
inactive: Potency [1] | Potency [2] | Potency [3] | Potency [4] | Potency [5] | Potency [9] | Potency [6] | Potency [7] | Potency [8]

C#CCN(C)[C@H](C)Cc1ccccc1
inactive: Potency [1] | Potency [2] | Potency [3] | Potency [4] | Potency [5] | Potency [9] | Potency [6] | Potency [7] | Potency [8]

CN1CCN(C(=O)O[C@H]2c3nccnc3C(=O)N2c2ccc(Cl)cn2)CC1
inactive: Potency [1] | Potency [2] | Potency [3] | Potency [4] | Potency [5] | Potency [9] | Potency [6] | Potency [7] | Potency [8]

CCOP(=S)(OCC)Oc1cc(C)nc(C(C)C)n1
inactive: Potency [1] | Potency [2] | Potency [3] | Potency [4] | Potency [5] | Potency [9] | Potency [6] | Potency [7] | Potency [8]

CN(C)CCc1ccc(O)cc1
inactive: Potency [1] | Potency [2] | Potency [3] | Potency [4] | Potency [5] | Potency [9] | Potency [6] | Potency [7] | Potency [8]

CC(C)NCC(O)c1ccccc1Cl (configuration not stated)
inactive: Potency [1] | Potency [2] | Potency [3] | Potency [4] | Potency [5] | Potency [9] | Potency [6] | Potency [7] | Potency [8]

O=C1CC[C@@]2(O)[C@H]3Cc4ccc(O)c5c4[C@@]2(CCN3CC2CC2)[C@H]1O5
inactive: Potency [1] | Potency [2] | Potency [3] | Potency [4] | Potency [5] | Potency [9] | Potency [6] | Potency [7] | Potency [8]

CCN(CC)C(=O)N[C@@H]1C=C2c3cccc4[nH]cc(c34)C[C@@H]2N(C)C1
inactive: Potency [1] | Potency [2] | Potency [3] | Potency [4] | Potency [5] | Potency [9] | Potency [6] | Potency [7] | Potency [8]

N[C@@H](Cc1ccc(Oc2cc(I)c(O)c(I)c2)c(I)c1)C(=O)O
inactive: Potency [1] | Potency [2] | Potency [3] | Potency [4] | Potency [5] | Potency [9] | Potency [6] | Potency [7] | Potency [8]

O=c1oc2ccccc2c(O)c1C(CC(O)c1ccc(-c2ccc(Br)cc2)cc1)c1ccccc1 (configuration not stated)
inactive: Potency [1] | Potency [2] | Potency [3] | Potency [4] | Potency [5] | Potency [9] | Potency [6] | Potency [7] | Potency [8]

CCCN1CCC[C@@H]2Cc3[nH]ncc3C[C@H]21
inactive: Potency [1] | Potency [2] | Potency [3] | Potency [4] | Potency [5] | Potency [9] | Potency [6] | Potency [7] | Potency [8]

CC(C)CC(N(C)C)C1(c2ccc(Cl)cc2)CCC1 (configuration not stated)
inactive: Potency [1] | Potency [2] | Potency [3] | Potency [4] | Potency [5] | Potency [9] | Potency [6] | Potency [7] | Potency [8]

NCC(O)c1ccc(O)cc1 (configuration not stated)
inactive: Potency [1] | Potency [2] | Potency [3] | Potency [4] | Potency [5] | Potency [9] | Potency [6] | Potency [7] | Potency [8]

Cc1ccc2c(c1)C1CN(C)CCC1N2 (configuration not stated)
inactive: Potency [1] | Potency [2] | Potency [3] | Potency [4] | Potency [5] | Potency [6] | Potency [7] | Potency [8]

O=[N+]([O-])c1cc([As](=O)(O)O)ccc1O
inactive: Potency [1] | Potency [2] | Potency [3] | Potency [4] | Potency [5] | Potency [9] | Potency [6] | Potency [7] | Potency [8]

CCN(CC)CCOC(=O)C(O)(c1ccccc1)c1ccccc1
inactive: Potency [1] | Potency [2] | Potency [3] | Potency [4] | Potency [5] | Potency [9] | Potency [6] | Potency [7] | Potency [8]

CCCC1CCCCN1 (configuration not stated)
inactive: Potency [1] | Potency [2] | Potency [3] | Potency [4] | Potency [5] | Potency [9] | Potency [6] | Potency [7] | Potency [8]

NCC(CC(=O)O)c1ccc(Cl)cc1 (configuration not stated)
inactive: activity change, negative = cytotoxic [1] -9.23% [at 0.597 µM] | activity change, negative = cytotoxic [2] 1.13% [at 0.745 µM] | activity change, negative = cytotoxic [3] -2.74% [at 0.597 µM] | activity change, negative = cytotoxic [4] -11.1% [at 0.73 µM] | activity change, negative = cytotoxic [5] 1.05% [at 0.597 µM] | activity change, negative = cytotoxic [9] -15.2% [at 0.597 µM] | activity change, negative = cytotoxic [6] 6.77% [at 0.597 µM] | activity change, negative = cytotoxic [7] -0.257% [at 0.597 µM] | activity change, negative = cytotoxic [8] 9.97% [at 0.597 µM]

CC(=O)[C@H]1CC[C@H]2[C@@H]3CC[C@H]4C[C@](C)(O)CC[C@]4(C)[C@H]3CC[C@]12C
inactive: Potency [1] | Potency [2] | Potency [3] | Potency [4] | Potency [5] | Potency [9] | Potency [6] | Potency [7] | Potency [8]

N[C@@H]1C[C@H]1c1ccccc1
inactive: Potency [1] | Potency [2] | Potency [3] | Potency [4] | Potency [5] | Potency [6] | Potency [7] | Potency [8]

NP(N)(=O)NC(=O)c1ccc(F)cc1
inactive: Potency [1] | Potency [2] | Potency [3] | Potency [4] | Potency [5] | Potency [9] | Potency [6] | Potency [7] | Potency [8]

COc1ccc(C(CN(C)C)C2(O)CCCCC2)cc1 (configuration not stated)
inactive: Potency [1] | Potency [2] | Potency [3] | Potency [4] | Potency [5] | Potency [9] | Potency [6] | Potency [7] | Potency [8]

COc1ccccc1N1CCNCC1
inactive: Potency [1] | Potency [2] | Potency [3] | Potency [4] | Potency [5] | Potency [9] | Potency [6] | Potency [7] | Potency [8]

CC[N+](CC)(CC)CC
inactive: Potency [1] | Potency [2] | Potency [3] | Potency [4] | Potency [5] | Potency [9] | Potency [6] | Potency [7] | Potency [8]

CC[N+]1(C)CCCC(OC(=O)C(O)(c2ccccc2)c2ccccc2)C1 (configuration not stated)
inactive: Potency [1] | Potency [2] | Potency [3] | Potency [4] | Potency [5] | Potency [6] | Potency [7] | Potency [8]

CC(C)(C)NCC(O)c1cc(Cl)c(N)c(Cl)c1 (configuration not stated)
inactive: Potency [1] | Potency [2] | Potency [3] | Potency [4] | Potency [5] | Potency [9] | Potency [6] | Potency [7] | Potency [8]

CCC1(C2=NCCN2)Cc2ccccc2O1 (configuration not stated)
inactive: Potency [1] | Potency [2] | Potency [3] | Potency [4] | Potency [5] | Potency [9] | Potency [6] | Potency [7] | Potency [8]

OCCOc1ccccc1
inactive: Potency [1] | Potency [2] | Potency [3] | Potency [4] | Potency [5] | Potency [9] | Potency [6] | Potency [7] | Potency [8]

CCCN1CCC[C@@H]2Cc3nc(N)ncc3C[C@H]21
inactive: Potency [1] | Potency [2] | Potency [3] | Potency [4] | Potency [5] | Potency [9] | Potency [6] | Potency [7] | Potency [8]

C[C@]12CCC(=O)C(O)=C1CC[C@@H]1[C@@H]2CC[C@]2(C)C(=O)CC[C@@H]12
inactive: Potency [1] | Potency [2] | Potency [3] | Potency [4] | Potency [5] | Potency [9] | Potency [6] | Potency [7] | Potency [8]

Cc1ccc(-c2nc3ccc(C)cn3c2CC(=O)N(C)C)cc1
inactive: Potency [1] | Potency [2] | Potency [3] | Potency [4] | Potency [5] | Potency [9] | Potency [6] | Potency [7] | Potency [8]

O=P1(NCCCl)OCCCN1CCCl (configuration not stated)
inactive: Potency [1] | Potency [2] | Potency [3] | Potency [4] | Potency [5] | Potency [6] | Potency [7] | Potency [8] | Potency [10]

O=C(O)c1ccc2[nH]cc(CCCCN3CC=C(c4ccccc4)CC3)c2c1
inactive: Potency [1] | Potency [2] | Potency [3] | Potency [5] | Potency [9] | Potency [6] | Potency [7] | Potency [8]

C[C@]12CC[C@H]3[C@@H](CCC4=CC(=O)CC[C@@H]43)[C@@H]1CC[C@@H]2OC(=O)CCc1ccccc1
inactive: Potency [1] | Potency [2] | Potency [3] | Potency [4] | Potency [5] | Potency [6] | Potency [7] | Potency [8]

Cc1cc(SCc2sc(-c3ccc(C(F)(F)F)c(F)c3)nc2C)ccc1OCC(=O)O
inactive: Potency [1] | Potency [2] | Potency [3] | Potency [5] | Potency [6] | Potency [7] | Potency [8]

CNCC(O)c1ccc(O)cc1 (configuration not stated)
inactive: Potency [1] | Potency [2] | Potency [3] | Potency [4] | Potency [5] | Potency [6] | Potency [7] | Potency [8]

CN1C(=S)CN=C(c2ccccc2)c2cc(Cl)ccc21
inactive: Potency [1] | Potency [2] | Potency [3] | Potency [4] | Potency [5] | Potency [6] | Potency [7] | Potency [8]
